Assay [1] in a line: Human pregnane X receptor (PXR) small molecule agonists, qHTS cell viability counter screen (AID 1346977). Note: % is set by controls: 0 for no effect and ±100 for the full control effect; nearly all actives have a fitted effect of over 50% in size. Put shortly:
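PXR-Luc HepG2 cells in medium with 5% charcoal-stripped FBS were pre-incubated 5hr, then exposed to compounds for 24hr at 37C. Viability was read in the same wells by CellTiter-Fluor fluorescence, reagent added after 23hr with a 1hr incubation.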
In general terms: In qHTS, concentration-response curves come from the screen itself.

The nature of assay [2]: Caspase-3/7 induction in HepG2 cells by small molecules, qHTS assay (AID 1346978). Note: % is set by controls: 0 for no effect and ±100 for the full control effect; nearly all actives have a fitted effect of over 15% in size. Put shortly: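 Caspase-3/7 induction was measured by Caspase-Glo 3/7 luminescence (30 min, room temperature) after a 17 hr compound exposure of wild-type HepG2 cells seeded at 2,000 per well and pre-incubated 5 hr.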
The nature of assay [3]: Caspase-3/7 induction in HepG2 cells by small molecules, qHTS cell viability counter screen (AID 1346981). Note: series mostly up to about 92 µM; % is set by controls: 0 for no effect and ±100 for the full control effect; nearly all actives have a fitted effect of over 30% in size. A digest of the protocol:
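Wild-type HepG2 cells (2,000/well) were allowed to settle for 5 hr at 37 C, 5% CO2, then dosed with compounds in DMSO by pin transfer. After 16 hr at 37 C, CellTiter-Fluor was added and fluorescence read 1 hr later.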

Assay [4] addresses Nuclear receptor subfamily 1 group I member 2 (Homo sapiens) (UniProt O75469). As to the kind of experiment: Human pregnane X receptor (PXR) small molecule agonists, qHTS assay (AID 1346982). For activation: % is set by controls: 0 for no effect and ±100 for the full control effect. Note: nearly all actives have a fitted effect of over 35% in size. Note: potency is the fitted concentration of half-maximal effect. Put shortly:
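PXR-Luc HepG2 cells (CYP3A4 promoter-driven luciferase) were seeded in medium with 5% charcoal-stripped FBS, left 5 hr at 37 C, then exposed to compounds in DMSO for 24 hr. Luminescence was read after ONE-Glo addition.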

The target in assay [5] is Acetylcholinesterase (Homo sapiens) (UniProt P22303). As to the kind of experiment: Acetylcholinesterase (AChE) small molecule antagonists: colormetric cell-based qHTS assay (AID 1347395; calls by dose curve; note: % is set by controls: 0 for no effect and ±100 for the full control effect; nearly all actives have a fitted effect of over 30% in size). A digest of the protocol: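 SH-SY5Y cells, plated overnight at 37 C, were exposed to compounds for 30 min at 37 C and 5% CO2. Acetylthiocholine plus DTNB was then added, and thiocholine from endogenous AChE was quantified colorimetrically after 90 min at 37 C.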

For assay [6] the target is unchanged. As to the kind of experiment: Acetylcholinesterase (AChE) small molecule antagonists: enzyme-based qHTS assay (AID 1347397; calls by dose curve; note: % is set by controls: 0 for no effect and ±100 for the full control effect; nearly all actives have a fitted effect of over 55% in size). The following applies: Potency: AChE enzyme activity inhibition. A digest of the protocol: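 rhAChE 50 mU/mL (dispensed) + cpd or DMSO, 30 min RT; add DTNB/acetylthiocholine cocktail, 10 min RT; colorimetric thiocholine readout. qHTS, 1536-well format.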

For assay [7] the target is unchanged. The assay is described as follows: Acetylcholinesterase (AChE) small molecule antagonists: fluorescence cell-based qHTS assay (AID 1347398; calls by dose curve; note: % is set by controls: 0 for no effect and ±100 for the full control effect; nearly all actives have a fitted effect of over 50% in size). The following applies: Potency: AChE activity. A digest of the protocol:
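Read-out is Thiolite Green fluorescence at Ex/Em = 490/520 nm, formed by reaction with thiocholine released when cellular AChE in SH-SY5Y cells hydrolyzes acetylthiocholine. Compounds were preincubated 30 min at 37 C before substrate.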

Assay [8] shares this target. The assay is described as follows: Acetylcholinesterase (AChE) small molecule antagonists: enzyme-based qHTS assay with human liver microsomes (AID 1347399; calls by dose curve; note: % is set by controls: 0 for no effect and ±100 for the full control effect; nearly all actives have a fitted effect of over 60% in size). The settings on record: Potency: qHTS inhibition. Put shortly:
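Recombinant human AChE (50 mU/mL in the enzyme mix) and human liver microsomes (0.25 mg/mL final) were preincubated with compound and NADPH (0.25 mg/mL final) for 30 min at 37 C. Acetylthiocholine/DTNB was then added; thiocholine was read colorimetrically after 10 min at room temperature.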

The target in assay [9] is Cytochrome P450 2D6 (Homo sapiens) (UniProt P10635). The assay is described as follows: Cytochrome P450 Family 2 Subfamily D Member 6 (CYP2D6) small molecule antagonists: luciferase reporter qHTS assay (AID 1671196). Note: nearly all actives have a fitted effect of over 50% in size. Note: potency is the fitted concentration of half-maximal effect. A digest of the protocol:
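CYP2D6 enzyme–substrate mix was held with compound for 10 min at room temperature, then NADPH regeneration solution was added and the reaction ran 1 h at room temperature. Luciferin product was detected by luminescence after 20 min with detection reagent.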
On the technique in general: In a reporter assay the amount or activity of a reporter protein is the signal.

The target in assay [10] is Cytochrome P450 2C19 (Homo sapiens) (UniProt P33261). The assay is described as follows: Cytochrome P450 Family 2 Subfamily C Member 19 (CYP2C19) small molecule antagonists: luciferase reporter qHTS assay (AID 1671197). Note: nearly all actives have a fitted effect of over 65% in size. Note: potency is the fitted concentration of half-maximal effect. Put shortly:
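P450-Glo CYP2C19 system: enzyme-substrate mix with compound 10 min at room temperature, then NADPH regeneration solution, 1 h at 37C. Proluciferin-to-luciferin conversion detected by luminescence after 20 min with detection reagent; ketoconazole as positive control.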

The target of assay [11] is Cytochrome P450 2C9 (Homo sapiens) (UniProt P11712). As to the kind of experiment: Cytochrome P450 Family 2 Subfamily C Member 9 (CYP2C9) small molecule antagonists: luciferase reporter qHTS assay (AID 1671198). Note: nearly all actives have a fitted effect of over 50% in size. Note: potency is the fitted concentration of half-maximal effect. Put shortly: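 Enzyme-substrate mix preincubated with compound 10 min at room temperature; reaction started with NADPH regeneration solution, 1 h 37C. Luminescent luciferin product read after 20 min detection reagent.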

The target of assay [12] is Cytochrome P450 1A2 (Homo sapiens) (UniProt P05177). As to the kind of experiment: Cytochrome P450 Family 1 Subfamily A Member 2 (CYP1A2) small molecule antagonists: luciferase reporter qHTS assay (AID 1671199). Note: nearly all actives have a fitted effect of over 50% in size. Note: potency is the fitted concentration of half-maximal effect. A digest of the protocol:
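Human CYP1A2 activity measured with a P450-Glo proluciferin substrate; compounds in DMSO preincubated 10 min at room temperature with enzyme-substrate mix, then NADPH regeneration system added for 1 h. Luciferin detection reagent, 20 min, luminescence read.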

The target of assay [13] is Voltage-gated inwardly rectifying potassium channel KCNH2 (Homo sapiens) (UniProt Q12809). The assay is described as follows: Human Ether-a-go-go-Related Gene (hERG) channel small molecule antagonists: fluorescence cell-based qHTS assay (AID 1671200). Note: nearly all actives have a fitted effect of over 50% in size. Note: potency is the fitted concentration of half-maximal effect. Put shortly:
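U2OS cells expressing the channel were plated at 1000 cells/well, incubated overnight at 37 C, then loaded with FluxOR II thallium-sensitive dye for 1 h at room temperature in the dark, with a further 10 min at room temperature before stimulation.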
For orientation: hERG is a cardiac potassium channel; its block is linked to QT prolongation.

Assay [14] deals with Cytochrome P450 3A4 (Homo sapiens) (UniProt P08684). As to the kind of experiment: Cytochrome P450 Family 3 Subfamily A Member 4 (CYP3A4) small molecule antagonists: luciferase reporter qHTS assay (AID 1671201). Note: nearly all actives have a fitted effect of over 50% in size. Note: potency is the fitted concentration of half-maximal effect. A digest of the protocol:
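P450-Glo CYP3A4 system with proluciferin substrate; compounds preincubated 10 min RT with enzyme-substrate mix, then NADPH regeneration added for 1 h RT. Detection reagent 20 min, luminescence read as relative luminescence units.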

Assay [15] in a line: Caspase-3/7 induction in CHO-K1 cells by small molecules, qHTS assay (AID 1346980). Note: % is set by controls: 0 for no effect and ±100 for the full control effect; nearly all actives have a fitted effect of over 15% in size. Put shortly:
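Luminescent Caspase-Glo 3/7 read (30min, room temperature) quantified apoptosis induction. Cells were wild-type CHO-K1, treated with compound for 17hr at 37 C and 5% CO2.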

Assay [16] is described as follows: Caspase-3/7 induction in CHO-K1 cells by small molecules, qHTS cell viability counter screen (AID 1346979). Note: % is set by controls: 0 for no effect and ±100 for the full control effect; nearly all actives have a fitted effect of over 35% in size. Put shortly: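 Wild-type CHO-K1 cells were seeded at 1,500 per well, rested 5hr at 37 C, then exposed to compounds in DMSO. After 16hr, CellTiter-Fluor reagent was added and fluorescence read 1hr later as the viability measure.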
The target of assay [17] is Nuclear receptor subfamily 1 group I member 2 (Rattus norvegicus) (UniProt Q9R1A7). The assay is described as follows: Rat pregnane X receptor (rPXR) activation by small molecules, qHTS assay (AID 1346983). Note: % is set by controls: 0 for no effect and ±100 for the full control effect; nearly all actives have a fitted effect of over 20% in size. The following applies: rPXR luciferase reporter cells, One-Glo luminescence, 24 h; max activation: stronger effect = higher value. A digest of the protocol: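 Luminescent readout (One-Glo luciferase, 30 min room temperature) followed 24 hr compound treatment at 37 C of rPXR cells plated 2,000 per well and preincubated 5hr; qHTS format with compounds delivered in DMSO.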

For assay [18], the target named is Nuclear receptor subfamily 1 group I member 2 (Homo sapiens) (UniProt O75469). As to the kind of experiment: CYP3A4 induction through human pregnane X receptor (PXR) by small molecules, qHTS assay (AID 1346984). Note: % is set by controls: 0 for no effect and ±100 for the full control effect; nearly all actives have a fitted effect of over 40% in size. A digest of the protocol:
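DPX-2 cells (HepG2 co-transfected with PXR and CYP3A4 promoter-luciferase) treated with compounds 24 h at 37C; luciferin-IPA CYP3A4 substrate 3uM final added for 3 h, then One-Glo; luminescence read. qHTS format.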

The target is the same in assay [19]. The assay is described as follows: Human pregnane X receptor (PXR) activation by small molecules, qHTS assay (AID 1346985). Note: potency is the fitted concentration of half-maximal effect; nearly all actives have a fitted effect of over 40% in size. A digest of the protocol:
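DPX-2 cells (HepG2 co-transfected with a PXR response element and a CYP3A4-promoter luciferase construct) were seeded at 2,000 per well, rested 5 hr at 37C, then exposed to DMSO-dissolved compounds for 24 hr. Activation was read as luciferase luminescence.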

Several values for one entry are separate records, joined by “and”; a condition that tells them apart may be missing. Equal values may be shown once. Inconclusive results are not listed. Some structures have more than one record in an assay (separate samples or runs), and their calls can disagree. Activity calls are given as the source filed them. Unless noted, calls come from the whole dose curve; as a rule, active = well fitted curve in the direction sought with a large enough effect in the repeat runs; inconclusive = weak or mixed curves; inactive = no such curve, though single readings can be large; an effect the other way counts as inactive or inconclusive.

Cytochrome P450 1A2 (Homo sapiens), sequence (P05177 whole entry, looked up): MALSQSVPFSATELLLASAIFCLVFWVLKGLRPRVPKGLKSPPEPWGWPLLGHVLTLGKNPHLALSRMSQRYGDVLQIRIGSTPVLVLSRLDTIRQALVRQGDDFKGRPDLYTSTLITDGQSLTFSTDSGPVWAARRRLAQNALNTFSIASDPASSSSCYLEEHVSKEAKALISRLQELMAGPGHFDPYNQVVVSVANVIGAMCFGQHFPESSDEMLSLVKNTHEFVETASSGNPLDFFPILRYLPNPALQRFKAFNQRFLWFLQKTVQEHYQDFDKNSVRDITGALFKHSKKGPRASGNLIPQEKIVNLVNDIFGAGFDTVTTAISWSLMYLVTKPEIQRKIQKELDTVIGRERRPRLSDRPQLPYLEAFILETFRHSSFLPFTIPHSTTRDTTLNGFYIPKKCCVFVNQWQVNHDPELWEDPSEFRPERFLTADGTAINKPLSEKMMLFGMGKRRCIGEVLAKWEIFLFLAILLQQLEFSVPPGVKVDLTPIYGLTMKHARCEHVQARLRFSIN
Cytochrome P450 2C19 (Homo sapiens), sequence (P33261 whole entry, looked up): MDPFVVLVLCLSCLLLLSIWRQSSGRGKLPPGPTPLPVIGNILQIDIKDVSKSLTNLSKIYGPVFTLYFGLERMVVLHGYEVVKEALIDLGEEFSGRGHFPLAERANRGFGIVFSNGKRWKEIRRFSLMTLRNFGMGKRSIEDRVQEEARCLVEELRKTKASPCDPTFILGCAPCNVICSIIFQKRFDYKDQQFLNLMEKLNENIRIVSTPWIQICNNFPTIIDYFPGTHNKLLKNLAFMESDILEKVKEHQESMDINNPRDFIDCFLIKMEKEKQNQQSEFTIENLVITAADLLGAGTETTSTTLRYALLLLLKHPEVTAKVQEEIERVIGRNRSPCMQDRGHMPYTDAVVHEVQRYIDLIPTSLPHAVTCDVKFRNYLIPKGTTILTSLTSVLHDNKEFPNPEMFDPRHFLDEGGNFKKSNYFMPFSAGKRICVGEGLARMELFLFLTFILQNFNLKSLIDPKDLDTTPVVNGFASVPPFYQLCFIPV
Acetylcholinesterase (Homo sapiens), sequence (P22303 whole entry, looked up): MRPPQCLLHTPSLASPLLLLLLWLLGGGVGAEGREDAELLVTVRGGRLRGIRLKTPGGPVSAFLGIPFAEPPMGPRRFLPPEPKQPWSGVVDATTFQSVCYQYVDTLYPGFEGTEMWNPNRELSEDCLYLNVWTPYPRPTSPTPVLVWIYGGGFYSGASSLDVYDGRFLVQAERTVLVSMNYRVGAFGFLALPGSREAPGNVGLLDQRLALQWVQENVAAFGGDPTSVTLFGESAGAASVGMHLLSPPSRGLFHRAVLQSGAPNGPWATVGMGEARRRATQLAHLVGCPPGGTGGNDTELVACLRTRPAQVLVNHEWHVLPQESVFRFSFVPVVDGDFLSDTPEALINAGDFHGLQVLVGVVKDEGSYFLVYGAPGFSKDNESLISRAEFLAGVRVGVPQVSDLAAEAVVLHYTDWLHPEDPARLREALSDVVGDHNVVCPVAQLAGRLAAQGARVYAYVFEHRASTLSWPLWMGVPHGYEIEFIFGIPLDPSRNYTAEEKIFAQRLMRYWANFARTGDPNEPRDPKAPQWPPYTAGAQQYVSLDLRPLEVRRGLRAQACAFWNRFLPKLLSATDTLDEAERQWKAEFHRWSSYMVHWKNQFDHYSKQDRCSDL
Voltage-gated inwardly rectifying potassium channel KCNH2 (Homo sapiens), sequence (Q12809 whole entry, looked up): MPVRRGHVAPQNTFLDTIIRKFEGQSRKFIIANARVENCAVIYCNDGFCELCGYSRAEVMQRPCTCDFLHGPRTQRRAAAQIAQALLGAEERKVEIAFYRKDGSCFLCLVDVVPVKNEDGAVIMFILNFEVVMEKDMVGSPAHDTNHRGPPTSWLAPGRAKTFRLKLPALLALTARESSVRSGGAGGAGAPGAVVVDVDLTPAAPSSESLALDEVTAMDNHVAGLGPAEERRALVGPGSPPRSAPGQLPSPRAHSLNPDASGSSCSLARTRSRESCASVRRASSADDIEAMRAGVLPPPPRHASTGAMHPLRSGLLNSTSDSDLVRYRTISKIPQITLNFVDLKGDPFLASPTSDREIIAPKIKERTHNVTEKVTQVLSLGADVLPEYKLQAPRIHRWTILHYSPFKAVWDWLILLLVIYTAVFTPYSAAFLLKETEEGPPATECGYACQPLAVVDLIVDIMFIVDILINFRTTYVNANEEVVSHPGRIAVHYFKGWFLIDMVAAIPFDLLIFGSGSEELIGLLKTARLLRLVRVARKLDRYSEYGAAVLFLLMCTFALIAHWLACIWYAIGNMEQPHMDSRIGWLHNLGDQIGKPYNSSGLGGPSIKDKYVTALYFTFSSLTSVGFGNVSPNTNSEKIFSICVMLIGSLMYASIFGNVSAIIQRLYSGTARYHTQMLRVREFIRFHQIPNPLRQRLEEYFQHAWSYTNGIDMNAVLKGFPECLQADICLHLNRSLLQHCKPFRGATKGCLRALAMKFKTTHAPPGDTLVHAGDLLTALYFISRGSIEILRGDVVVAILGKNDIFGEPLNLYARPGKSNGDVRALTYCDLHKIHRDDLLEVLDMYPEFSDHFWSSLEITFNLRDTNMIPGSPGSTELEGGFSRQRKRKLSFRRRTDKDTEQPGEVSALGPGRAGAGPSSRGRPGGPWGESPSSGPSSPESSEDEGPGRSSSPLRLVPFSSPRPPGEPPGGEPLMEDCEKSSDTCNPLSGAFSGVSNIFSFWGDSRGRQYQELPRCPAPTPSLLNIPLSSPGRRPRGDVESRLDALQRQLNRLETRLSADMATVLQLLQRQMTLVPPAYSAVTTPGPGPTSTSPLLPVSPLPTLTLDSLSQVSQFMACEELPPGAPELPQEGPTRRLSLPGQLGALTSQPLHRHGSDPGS
Cytochrome P450 2D6 (Homo sapiens), sequence (P10635 whole entry, looked up): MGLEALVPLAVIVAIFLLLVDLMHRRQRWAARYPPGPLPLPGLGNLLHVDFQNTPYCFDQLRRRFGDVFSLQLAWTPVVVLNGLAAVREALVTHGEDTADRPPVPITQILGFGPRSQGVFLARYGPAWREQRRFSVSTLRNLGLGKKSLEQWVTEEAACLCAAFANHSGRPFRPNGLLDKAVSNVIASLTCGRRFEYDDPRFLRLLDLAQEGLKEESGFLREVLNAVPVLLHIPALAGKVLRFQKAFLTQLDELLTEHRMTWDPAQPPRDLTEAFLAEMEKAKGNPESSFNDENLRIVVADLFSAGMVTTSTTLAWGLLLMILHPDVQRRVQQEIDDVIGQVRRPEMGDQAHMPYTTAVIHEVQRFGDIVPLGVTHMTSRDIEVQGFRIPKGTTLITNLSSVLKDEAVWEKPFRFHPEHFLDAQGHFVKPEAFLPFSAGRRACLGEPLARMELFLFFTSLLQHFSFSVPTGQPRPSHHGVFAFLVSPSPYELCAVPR
Cytochrome P450 2C9 (Homo sapiens), sequence (P11712 whole entry, looked up): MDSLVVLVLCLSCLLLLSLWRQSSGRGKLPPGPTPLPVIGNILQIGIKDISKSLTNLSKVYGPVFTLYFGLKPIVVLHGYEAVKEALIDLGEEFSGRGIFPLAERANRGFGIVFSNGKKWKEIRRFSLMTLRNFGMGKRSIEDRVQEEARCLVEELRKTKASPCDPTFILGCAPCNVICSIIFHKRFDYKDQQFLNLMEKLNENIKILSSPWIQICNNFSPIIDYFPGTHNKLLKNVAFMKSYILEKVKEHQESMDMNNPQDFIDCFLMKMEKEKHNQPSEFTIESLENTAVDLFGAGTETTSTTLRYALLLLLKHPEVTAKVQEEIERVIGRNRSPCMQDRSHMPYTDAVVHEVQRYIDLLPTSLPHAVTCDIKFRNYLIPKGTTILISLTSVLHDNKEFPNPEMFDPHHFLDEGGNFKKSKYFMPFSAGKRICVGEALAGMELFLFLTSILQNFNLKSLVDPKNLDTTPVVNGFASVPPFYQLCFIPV
Nuclear receptor subfamily 1 group I member 2 (Homo sapiens), sequence (O75469 whole entry, looked up): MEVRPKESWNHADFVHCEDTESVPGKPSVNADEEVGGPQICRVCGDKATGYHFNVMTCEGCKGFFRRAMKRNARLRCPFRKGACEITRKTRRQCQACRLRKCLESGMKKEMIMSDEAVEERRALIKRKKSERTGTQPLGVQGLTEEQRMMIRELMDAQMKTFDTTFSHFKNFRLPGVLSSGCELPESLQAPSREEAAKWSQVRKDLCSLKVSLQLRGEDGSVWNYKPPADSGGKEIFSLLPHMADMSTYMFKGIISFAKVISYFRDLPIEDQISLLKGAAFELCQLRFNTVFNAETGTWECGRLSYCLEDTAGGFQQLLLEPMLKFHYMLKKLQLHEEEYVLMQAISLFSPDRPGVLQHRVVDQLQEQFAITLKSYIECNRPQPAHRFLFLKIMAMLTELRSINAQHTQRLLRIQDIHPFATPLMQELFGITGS
Cytochrome P450 3A4 (Homo sapiens), sequence (P08684 whole entry, looked up): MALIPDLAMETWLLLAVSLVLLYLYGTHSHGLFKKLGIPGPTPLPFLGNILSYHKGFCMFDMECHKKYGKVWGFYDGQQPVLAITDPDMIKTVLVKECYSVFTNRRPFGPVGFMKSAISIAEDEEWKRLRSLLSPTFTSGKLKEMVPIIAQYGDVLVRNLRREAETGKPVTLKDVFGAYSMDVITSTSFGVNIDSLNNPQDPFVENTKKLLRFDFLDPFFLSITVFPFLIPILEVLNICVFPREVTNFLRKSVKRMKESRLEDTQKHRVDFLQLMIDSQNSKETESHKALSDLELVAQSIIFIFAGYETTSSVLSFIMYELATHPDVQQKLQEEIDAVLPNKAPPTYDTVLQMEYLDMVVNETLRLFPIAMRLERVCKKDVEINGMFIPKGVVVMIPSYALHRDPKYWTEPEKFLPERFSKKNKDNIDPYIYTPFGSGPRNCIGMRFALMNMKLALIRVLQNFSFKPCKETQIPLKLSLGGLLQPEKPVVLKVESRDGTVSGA

Turning to `Brc1ccc(Oc2ccc(Br)cc2Br)c(Br)c1`, the Potency entry in assay [1], in assay [2], in assay [3], in [5], in assay [6] and in assay [7] was “inactive” each time. The Potency result in assay [8], in assay [9], in [13] and in assay [14] was “inactive” each time. Besides, the Potency in assay [4] was 30.7 µM (active); in assay [10] it was 0.142 µM (active); in [11], 12.6 µM (active); in assay [12] it was 12.6 µM (active).

For `COP(=S)(OC)Oc1nc(Cl)c(Cl)cc1Cl`, the Potency entry in assay [1], in assay [2], in [15], in assay [3], in assay [4] and in assay [5] was “inactive” in each case. Moreover, the Potency result in assay [6], in assay [7], in assay [8] and in assay [9] was “inactive” in each case. Further, the Potency in assay [10] is 79.6 µM (active); in [11], 25.2 µM (active); in [12], 44.8 µM (active); in assay [14], 11.2 µM (active).

With `CC(C)=CC1C(C(=O)OC(C#N)c2cccc(Oc3ccccc3)c2)C1(C)C` (stereo unspecified), the Potency result in assay [1], in assay [2], in assay [15], in assay [3], in assay [5] and in [6] was “inactive” throughout. The Potency result in assay [7], in assay [8] and in [13] was “inactive” in each case. The values for the Potency in assay [4], in assay [10] and in assay [11] were 17.2 µM (active), 31.7 µM (active) and 10 µM (active), respectively.

Regarding `COC(=O)c1cc(Oc2ccc(Cl)cc2Cl)ccc1[N+](=O)[O-]`, the Potency result in assay [1], in assay [2], in assay [15], in assay [3], in assay [5] and in assay [6] was “inactive” in each case. The Potency result in assay [7], in [8] and in assay [14] was “inactive” in each case. The Potency was 54.5 µM (active) in assay [4]; 22.4 µM (active) in assay [9]; 2.52 µM (active) in assay [10]; 7.1 µM (active) in [11]; 15.9 µM (active) in [12].

As to `ClC1=C(Cl)[C@]2(Cl)[C@H]3[C@H]([C@@H]4C=C[C@H]3C4)[C@@]1(Cl)C2(Cl)Cl`, the Potency result in [1], in assay [2], in [3], in assay [5], in assay [6] and in assay [7] was “inactive” throughout. Further, the Potency result in assay [8], in assay [11] and in assay [12] was “inactive” in each case. Besides, the Potency in [4] was 34.3 µM (active) and inactive; in assay [9], 35.5 µM (active) and inactive; in [10] it was “inactive and 35.6 µM (active)”; in assay [14] it was 252 nM (active) and 399 nM (active).

On to `O=C(N[C@@H]1N=C(c2ccccc2F)c2cccc3c2N(CC3)C1=O)c1cc2ccccc2[nH]1`, for which the Potency result in assay [1], in [16], in assay [3], in assay [6], in assay [8] and in [9] was “inactive” in each case. For the same compound, the Potency result in assay [12] and in assay [14] was “inactive” throughout. In addition, the Potency was 10.6 µM (active) in assay [4], 4.9 µM (active) in assay [11] and 12 µM (active) in assay [13].

Consider `CCN(CC)CCN1C(=O)CN=C(c2ccccc2F)c2cc(Cl)ccc21`, for which the Potency result in assay [2], in assay [16], in assay [15], in [3], in assay [18] and in [6] was “inactive” in each case. Moreover, the Potency entry in [7], in assay [8], in assay [10] and in assay [12] was “inactive” throughout. Besides, the values for the Potency in [4], in assay [19] and in assay [13] were 13.3 µM (active), 14.1 µM (active) and 3.79 µM (active), respectively. The max activation in assay [17] was 8.1% (inactive).

For the compound `Clc1ccc(C(Cl)(Cl)Cl)cc1Cl`, the Potency result in assay [1], in assay [15], in assay [5], in [6], in [8] and in [9] was “inactive” in each case. The Potency result in assay [11] and in assay [13] was “inactive” throughout. Also, the Potency in assay [4] was 30 µM (active).
